# Assay results published in the supplement of paper PMC10849652.
# The full data set covers some 8,800 targets. This sample favours those with a hit. About 0.5% of all pairs of compound and target were hits. Unmarked numbers belong to inactive results.
# Experiments:
# Assay in all cases: log2 fold change, soluble protein after heating vs DMSO (PISA); higher = thermal stabilisation; K562 lysate, 10 uM; active = over 0.2 and 3.5 SD of the protein, either way, in both replicates (recomputed)
# erlotinib = compound: C#Cc1cccc(Nc2ncnc3cc(OCCOC)c(OCCOC)cc23)c1 [erlotinib]
# How it was run: (§1)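 A 30 min treatment with 10 μM compound was applied to crude K562 extract at 1 mg/mL protein in PBS pH 7.4 with 1 mM MgCl2. Heating for 3 min spanned 48°C-58°C, after which aliquots were pooled, adjusted to 0.5% NP-40 at 4°C and spun at 21,000xg for 90 min. TMTpro 16plex LC-MS/MS of the supernatant, with channel sums equalised, gave values recorded as log-two fold change in thermal stability against solvent controls, from duplicates.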
# [1] = compound: C/C(=N\NC(=O)C1=CC(=CC=C1)S(=O)(=O)N2CCOCC2)/C3=C(C=CC(=C3)Cl)O
# How it was run: as §1
# [2] = compound: C1=CC(=CC=C1C2=NC3=C(N2)C=C(C=C3)C(=O)N)OC4=CC=C(C=C4)Cl
# How it was run: as §1
# [3] = compound: C1=CC2=C(C=CC(=C2)/C=C\3/C(=O)NC(=NCC4=CC=CS4)S3)N=C1
# How it was run: as §1
# [4] = compound: C1=CC2=NC=CN=C2C=C1/C=C/3\C(=O)NC(=O)S3
# How it was run: as §1
# [5] = compound: C1=CC=C(C=C1)C2=NC(=C(N2)C3=CC=NC=C3)C4=CC(=C(C=C4)Cl)O
# How it was run: as §1
# [6] = compound: C1=CC=C2C(=C1)C3=NNC4=CC=CC(=C43)C2=O
# How it was run: as §1
# [7] = compound: C1CCN(C1)C(=O)NC2=CC=CC(=C2)NC3=NC=C(C(=N3)NCCC4=CN=CN4)Br
# How it was run: as §1
# [8] = compound: C1CN(CCC1(CC2=CC=C(C=C2)Cl)N)C3=NC=NC4=C3C=CN4
# How it was run: as §1
# IRAK-1-4 Inhibitor I = compound: C1COCCN1CCN2C3=CC=CC=C3N=C2NC(=O)C4=CC(=CC=C4)[N+](=O)[O-] [IRAK-1-4 Inhibitor I]
# How it was run: as §1
# Chain of UniProt Q5VZE5 (Q5VZE5 whole entry, looked up): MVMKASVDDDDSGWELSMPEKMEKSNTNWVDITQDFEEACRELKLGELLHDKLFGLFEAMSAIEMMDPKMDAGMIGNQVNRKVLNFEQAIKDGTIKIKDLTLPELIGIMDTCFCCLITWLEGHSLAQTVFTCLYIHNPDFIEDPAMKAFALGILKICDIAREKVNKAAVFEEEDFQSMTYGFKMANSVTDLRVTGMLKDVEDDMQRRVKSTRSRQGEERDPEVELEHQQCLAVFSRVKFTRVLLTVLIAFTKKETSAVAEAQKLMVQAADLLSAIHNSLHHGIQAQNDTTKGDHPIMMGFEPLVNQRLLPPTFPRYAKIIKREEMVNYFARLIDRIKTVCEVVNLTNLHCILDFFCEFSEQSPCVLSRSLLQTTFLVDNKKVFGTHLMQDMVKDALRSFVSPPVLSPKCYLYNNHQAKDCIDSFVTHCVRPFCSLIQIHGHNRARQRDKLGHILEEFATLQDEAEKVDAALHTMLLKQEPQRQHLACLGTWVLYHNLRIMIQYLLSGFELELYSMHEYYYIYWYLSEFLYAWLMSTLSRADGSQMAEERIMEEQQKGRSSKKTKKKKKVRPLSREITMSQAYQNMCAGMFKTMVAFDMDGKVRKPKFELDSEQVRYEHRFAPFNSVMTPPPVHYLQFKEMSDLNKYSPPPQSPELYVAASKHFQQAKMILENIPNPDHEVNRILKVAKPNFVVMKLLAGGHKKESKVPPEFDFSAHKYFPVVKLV
# Chain of UniProt Q9Y5N5 (Q9Y5N5 whole entry, looked up, one chain of several): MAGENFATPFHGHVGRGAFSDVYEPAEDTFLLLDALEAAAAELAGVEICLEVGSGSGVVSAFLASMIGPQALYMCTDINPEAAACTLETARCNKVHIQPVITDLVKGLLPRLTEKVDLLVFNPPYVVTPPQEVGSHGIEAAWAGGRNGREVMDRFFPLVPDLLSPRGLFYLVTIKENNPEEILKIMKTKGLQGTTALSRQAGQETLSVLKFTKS
# Chain of UniProt Q9UDX5 (Q9UDX5 whole entry, looked up): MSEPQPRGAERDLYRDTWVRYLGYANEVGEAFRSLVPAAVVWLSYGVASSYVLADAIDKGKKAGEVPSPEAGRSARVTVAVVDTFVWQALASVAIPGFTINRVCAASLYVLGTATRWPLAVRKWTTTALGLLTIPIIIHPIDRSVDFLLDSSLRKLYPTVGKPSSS
# Chain of UniProt P40261 (P40261 whole entry, looked up): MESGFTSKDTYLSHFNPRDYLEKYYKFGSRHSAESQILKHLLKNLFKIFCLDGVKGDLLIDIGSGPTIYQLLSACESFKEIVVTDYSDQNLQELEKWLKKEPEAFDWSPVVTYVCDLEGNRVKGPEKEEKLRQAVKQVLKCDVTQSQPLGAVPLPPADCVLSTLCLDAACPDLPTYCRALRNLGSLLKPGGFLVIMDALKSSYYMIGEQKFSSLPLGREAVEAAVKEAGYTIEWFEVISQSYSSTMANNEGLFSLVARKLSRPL
# Chain of UniProt Q147X3 (Q147X3 whole entry, looked up): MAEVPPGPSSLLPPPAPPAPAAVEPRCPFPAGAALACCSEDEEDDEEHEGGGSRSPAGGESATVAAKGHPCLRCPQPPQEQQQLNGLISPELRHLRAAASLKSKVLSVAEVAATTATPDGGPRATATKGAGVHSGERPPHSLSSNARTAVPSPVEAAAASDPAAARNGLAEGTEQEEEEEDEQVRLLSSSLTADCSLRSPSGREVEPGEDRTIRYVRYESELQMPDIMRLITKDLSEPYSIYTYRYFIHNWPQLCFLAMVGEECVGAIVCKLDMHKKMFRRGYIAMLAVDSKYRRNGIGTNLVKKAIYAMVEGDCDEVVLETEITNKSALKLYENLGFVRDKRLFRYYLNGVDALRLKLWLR
# Chain of UniProt Q9BTX1 (Q9BTX1 whole entry, looked up): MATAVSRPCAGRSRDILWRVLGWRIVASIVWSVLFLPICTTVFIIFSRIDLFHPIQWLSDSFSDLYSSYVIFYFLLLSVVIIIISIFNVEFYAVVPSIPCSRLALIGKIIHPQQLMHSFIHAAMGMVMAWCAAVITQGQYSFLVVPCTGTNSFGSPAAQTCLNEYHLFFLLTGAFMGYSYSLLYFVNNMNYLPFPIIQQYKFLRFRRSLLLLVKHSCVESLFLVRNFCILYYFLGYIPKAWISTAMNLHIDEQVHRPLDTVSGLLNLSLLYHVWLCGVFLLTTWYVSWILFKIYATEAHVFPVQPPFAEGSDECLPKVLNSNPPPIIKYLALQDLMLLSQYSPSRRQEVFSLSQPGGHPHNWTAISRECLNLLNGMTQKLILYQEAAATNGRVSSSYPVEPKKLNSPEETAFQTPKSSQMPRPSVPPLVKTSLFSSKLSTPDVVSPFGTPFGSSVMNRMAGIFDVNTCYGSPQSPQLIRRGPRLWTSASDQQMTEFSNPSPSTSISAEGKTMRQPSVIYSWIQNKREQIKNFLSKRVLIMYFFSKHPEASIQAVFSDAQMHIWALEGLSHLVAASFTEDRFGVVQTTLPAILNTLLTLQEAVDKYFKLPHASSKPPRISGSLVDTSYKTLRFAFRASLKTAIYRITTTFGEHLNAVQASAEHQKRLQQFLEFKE
# Chain of UniProt O60934 (O60934 whole entry, looked up): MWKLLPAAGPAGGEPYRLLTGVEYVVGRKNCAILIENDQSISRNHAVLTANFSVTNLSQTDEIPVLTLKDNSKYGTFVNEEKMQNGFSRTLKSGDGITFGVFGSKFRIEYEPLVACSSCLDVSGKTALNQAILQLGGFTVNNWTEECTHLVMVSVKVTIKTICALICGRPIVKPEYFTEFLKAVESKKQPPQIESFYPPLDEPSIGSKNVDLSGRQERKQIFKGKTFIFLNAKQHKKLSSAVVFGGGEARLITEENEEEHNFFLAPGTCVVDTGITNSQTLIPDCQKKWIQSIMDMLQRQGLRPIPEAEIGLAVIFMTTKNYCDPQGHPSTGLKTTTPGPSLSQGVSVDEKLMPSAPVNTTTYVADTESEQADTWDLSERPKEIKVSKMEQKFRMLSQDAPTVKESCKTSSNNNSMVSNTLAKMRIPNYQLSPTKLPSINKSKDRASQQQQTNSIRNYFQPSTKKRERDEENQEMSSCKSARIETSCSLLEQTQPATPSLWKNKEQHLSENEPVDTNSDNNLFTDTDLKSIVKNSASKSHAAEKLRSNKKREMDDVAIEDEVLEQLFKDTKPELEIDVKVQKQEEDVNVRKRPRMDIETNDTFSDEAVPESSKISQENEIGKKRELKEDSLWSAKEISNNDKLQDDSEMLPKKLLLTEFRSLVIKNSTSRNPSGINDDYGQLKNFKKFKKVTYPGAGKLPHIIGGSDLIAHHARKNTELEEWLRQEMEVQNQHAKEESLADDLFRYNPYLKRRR
# Chain of UniProt Q8NC60 (Q8NC60 whole entry, looked up): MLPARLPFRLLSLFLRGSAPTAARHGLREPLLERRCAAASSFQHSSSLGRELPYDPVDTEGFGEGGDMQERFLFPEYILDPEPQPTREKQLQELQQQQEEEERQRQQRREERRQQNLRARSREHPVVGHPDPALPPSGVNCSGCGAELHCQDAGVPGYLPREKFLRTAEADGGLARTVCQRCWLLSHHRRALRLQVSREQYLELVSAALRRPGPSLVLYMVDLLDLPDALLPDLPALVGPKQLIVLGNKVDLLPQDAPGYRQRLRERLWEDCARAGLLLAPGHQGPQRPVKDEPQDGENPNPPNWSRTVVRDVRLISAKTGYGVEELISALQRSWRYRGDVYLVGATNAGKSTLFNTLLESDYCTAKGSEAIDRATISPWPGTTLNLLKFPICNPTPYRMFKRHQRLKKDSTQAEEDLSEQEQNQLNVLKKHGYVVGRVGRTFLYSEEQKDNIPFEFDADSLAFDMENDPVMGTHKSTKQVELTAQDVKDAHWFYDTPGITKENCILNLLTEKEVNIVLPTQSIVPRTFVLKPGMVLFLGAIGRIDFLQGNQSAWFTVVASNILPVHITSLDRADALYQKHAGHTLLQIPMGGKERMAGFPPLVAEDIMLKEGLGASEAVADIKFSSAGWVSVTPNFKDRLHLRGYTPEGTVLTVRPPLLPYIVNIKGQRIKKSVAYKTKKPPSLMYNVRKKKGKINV
# Chain of UniProt O00221 (O00221 whole entry, looked up): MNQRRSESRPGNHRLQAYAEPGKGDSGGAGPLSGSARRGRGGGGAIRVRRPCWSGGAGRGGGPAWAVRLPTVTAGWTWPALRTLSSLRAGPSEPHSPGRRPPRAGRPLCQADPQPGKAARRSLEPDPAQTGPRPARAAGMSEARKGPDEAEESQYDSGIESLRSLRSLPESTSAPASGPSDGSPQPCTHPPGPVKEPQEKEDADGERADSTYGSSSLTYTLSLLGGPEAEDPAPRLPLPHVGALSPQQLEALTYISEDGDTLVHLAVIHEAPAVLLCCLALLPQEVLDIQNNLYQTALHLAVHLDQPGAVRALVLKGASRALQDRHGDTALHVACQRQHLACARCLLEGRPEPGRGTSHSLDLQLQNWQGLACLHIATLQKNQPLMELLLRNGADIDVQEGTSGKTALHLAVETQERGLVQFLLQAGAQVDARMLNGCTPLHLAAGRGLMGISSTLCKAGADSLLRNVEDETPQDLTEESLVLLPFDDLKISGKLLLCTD
# Chain of UniProt Q15102 (Q15102 whole entry, looked up): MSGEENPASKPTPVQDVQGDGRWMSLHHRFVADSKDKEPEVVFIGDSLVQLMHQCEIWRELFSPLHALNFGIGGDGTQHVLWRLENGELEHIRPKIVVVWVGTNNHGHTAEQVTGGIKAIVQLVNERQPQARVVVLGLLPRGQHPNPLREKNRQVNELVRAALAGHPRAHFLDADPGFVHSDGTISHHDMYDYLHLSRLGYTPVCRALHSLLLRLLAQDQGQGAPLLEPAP
Target,log2 fold change (erlotinib),log2 fold change [1],log2 fold change [2],log2 fold change [3],log2 fold change [4],log2 fold change [5],log2 fold change [6],log2 fold change [7],log2 fold change [8],log2 fold change (IRAK-1-4 Inhibitor I)
MYOM1 (UniProt P52179),-0.015,0.033,-0.062,-0.228,-0.076,-0.009,0.098,-0.023,0.142,0.503 (active)
MYCBP2 (UniProt O75592),0.01,0,0.031,0.008,-0.008,0.031,-0.023,0.004,0.03,0.022
MTFP1 (UniProt Q9UDX5),-0.006,0.092,0.035,0.041,-0.043,-0.003,0.081,-0.044,0.044,-0.058
NNMT (UniProt P40261),-0.015,0.003,0.045,-0.001,-0.003,0.032,-0.019,-0.002,-0.006,-0.024
NOA1 (UniProt Q8NC60),0.001,0.003,-0.007,-0.051,-0.024,0.033,-0.088,0.07,-0.046,-0.032
MYH11 isoform 2 (UniProt P35749),-0.015,0.035,0.027,-0.002,-0.092,0.142,-0.038,-0.036,0.047,0.013
N6AMT1 (UniProt Q9Y5N5),0.022,-0.053,-0.082,0.02,-0.097,0.013,-0.272,0.005,-0.013,-0.022
NFKBIE (UniProt O00221),0.014,-0.009,-0.117,0.059,-0.022,0.059,-0.026,-0.078,0.081,0.119
NBN (UniProt O60934),-0.026,0.068,0.051,-0.004,-0.024,0.013,-0.044,-0.005,0.013,0.007
PAFAH1B3 (UniProt Q15102),0.037,0.032,-0.017,-0.017,0.022,-0.009,0.005,0.025,0.027,0.005
OCRL (UniProt Q01968),-0.057,-0.031,0.04,0.085,-0.012,0.054,-0.1,0.02,0.055,0.068
NAA35 (UniProt Q5VZE5),0.017,0.054,-0.023,0.115,0.021,0.01,-0.002,-0.026,-0.025,0.013
NAA30 (UniProt Q147X3),0.015,-0.027,0.061,0.026,-0.007,-0.046,-0.038,-0.088,-0.031,0.085
NSA2 (UniProt O95478),-0.015,-0.15,0.009,-0.102,-0.05,-0.002,-0.016,0.157,0.109,-0.006
NDC1 (UniProt Q9BTX1),-0.002,0.015,0.026,0.047,0.031,-0.005,-0.077,0.013,0.024,0.026
